Experimental data: PubChem BioAssay (NCATS)
Inconclusive results are not listed. Entries that show only a call come without a potency. Values without a mark were called inactive. Calls of active or inactive are those of the source. Unless noted, the call rests on the fitted dose curve; in most records, active means well fitted curve in the direction sought with a large enough effect; inconclusive means small, poorly fitted or top-dose-only effect, or another doubt; inactive means no such curve, though single readings can be large; an effect the other way counts as inactive or inconclusive.

Molecular target: Calcium and integrin-binding protein 1 (Homo sapiens) (UniProt Q99828)
Sequence (Q99828 whole entry, looked up): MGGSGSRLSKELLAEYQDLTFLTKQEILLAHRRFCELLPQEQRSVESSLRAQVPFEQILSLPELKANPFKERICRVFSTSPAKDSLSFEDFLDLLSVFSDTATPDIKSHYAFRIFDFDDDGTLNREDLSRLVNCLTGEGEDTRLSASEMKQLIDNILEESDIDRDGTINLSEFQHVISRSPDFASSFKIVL
Test: Primary qHTS for Identification of Calcium Integrin Binding Protein 1 (CIB1) Competitor (AID 1508620);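 further: GST tagged CIB1 binding a fluorescein labelled alphaIIb integrin peptide tracer; top concentration of the series differs between compounds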
Conditions: CIB1-GST / FITC-alphaIIb peptide fluorescence polarization; series mostly up to 114 µM
How it was run: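 CIB1-GST (1 uM final) and compound incubated 15 min at room temperature before adding FITC-alphaIIb peptide tracer (100 nM final). Competition for binding read by fluorescence polarization (ex 480, em 540) after another 15 min at room temperature.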
For CC(C)=C1C[C@@]2(C)C(=CC1=O)CC[C@@H](OC(=O)/C(C)=C/CO)[C@@H]2C, the Potency was “inactive”.
With COc1cc(C[C@H]2C(=O)OC[C@@H]2Cc2ccc(OC)c(OC)c2)ccc1O the Potency was “inactive”.
In the case of Cc1cc2ncc(C(=O)NCC(C)(C)NCC(=O)N3CCC[C@H]3C#N)cn2n1, the Potency is reported as “inactive”.
For COC1=CC(=O)O/C1=C(/OC)[C@@H]1O[C@H]1c1ccccc1, the Potency was “inactive”.
In the case of CC(C)CCCCC(=O)N[C@@H](CO)C(=O)N[C@@H](CC(C)C)C(=O)[C@@]1(CO)CO1, the Potency is reported as “inactive”.
In the case of C[C@@H]1CN(CC(=O)N2CC(C)(C)c3ncc(Cc4ccc(F)cc4)cc32)[C@@H](CN2CCOC[C@H]2C)CN1, the Potency is reported as “inactive”.
With CCCCCCCOc1cc2c(cc1/C(C)=C/c1ccc(C(=O)O)cc1)C(C)(C)CCS2(=O)=O the Potency was “inactive”.
With CC(C)(C)C1CCN(C(=O)n2ncc(C(O)(c3ccccc3)c3ccccc3)n2)CC1 the Potency was “inactive”.
With CO[C@H]1O[C@@H]2O[C@@]3(C)CCC4[C@H](C)CCC([C@H]1C)[C@]42OO3 (stereo partly specified) the Potency was “inactive”.
With COc1cc(C(=O)NCC2(N(C)C)CCCC2)cc(OC)c1OCc1ccccc1 the Potency was “inactive”.
For O=S(=O)(c1ccccc1)N(CC(F)(F)F)c1ccc(C(O)(C(F)(F)F)C(F)(F)F)cc1, the Potency was “inactive”.
In the case of C=C1CO[C@@]2(O[C@H]3CC4C5CC=C6C[C@@H](O)C[C@@H](O[C@@H]7OC[C@H](O)[C@H](O[C@@H]8OC[C@@H](O)[C@H](O)[C@H]8O)[C@H]7O[C@@H]7O[C@@H](C)[C@H](OC(C)=O)[C@@H](OC(C)=O)[C@H]7OC(C)=O)[C@]6(C)C5CC[C@]4(C)[C@@H]3[C@@H]2C)[C@@H](O)[C@H]1OC1OC(C)C(O)C(O)C1O (stereo partly specified), the activity change, negative = inhibition is reported as -5.12% [at 12.4 µM].
With CC(=O)O[C@@H]1C[C@@]23C[C@@]24CC[C@H](O[C@@H]2OC[C@H](O)[C@H](O)[C@H]2O)C(C)(C)[C@@H]4CC[C@H]3[C@]2(C)[C@@H](O)C34O[C@H](C[C@@H](C)[C@@H]3[C@@]12C)[C@@H](C(C)(C)O)O4 the Potency was “inactive”.
For Cc1nc(C#Cc2ccnc(Cl)c2)c(C)n1-c1ccc(OC(F)(F)F)cc1, the Potency was “inactive”.
For CN(C)CC#CCCC(=O)C(O)(c1ccccc1)C1CCC1 (stereo unspecified), the Potency was “inactive”.
In the case of Cc1ccc(-c2ncccn2)c(C(=O)N2C[C@H](COc3ccc(F)cn3)CC[C@H]2C)c1, the Potency is reported as “inactive”.
With COc1ccc(C2(N(C)C(=O)c3ccc(NC(=O)c4ccco4)cc3)CCOCC2)cc1 the Potency was “inactive”.
With CCC(C)C(=O)O[C@H]1[C@H](O)[C@@]2(COC(C)=O)C(CC1(C)C)C1=CCC3[C@@]4(C)CC[C@H](O[C@@H]5O[C@H](C(=O)O)[C@@H](O)[C@H](O)[C@H]5O)[C@@](C)(CO)C4CC[C@@]3(C)[C@]1(C)C[C@@H]2O (stereo partly specified) the Potency was “inactive”.
With O=C(Cc1cccc(OC(F)(F)F)c1)Nc1ccc(CCCCc2nnc(NC(=O)Cc3ccccn3)s2)nn1 the Potency was “inactive”.
With CCOC(=O)c1cnc2ccc(-c3cncc(NS(=O)(=O)c4ccccc4)c3)cn12 the Potency was “inactive”.
For O=C(CCl)Nc1cccc(NC2=NS(=O)(=O)c3ccccc32)c1, the Potency was “inactive”.
With C[C@H]1CC[C@@]2(OC1)O[C@H]1CC3[C@@H]4CC[C@@H]5C[C@@H](O[C@@H]6O[C@H](CO)[C@@H](O[C@@H]7O[C@@H](C)[C@H](O)[C@@H](O)[C@H]7O)[C@H](O)[C@H]6O[C@@H]6O[C@H](CO)[C@@H](O)[C@H](O)[C@H]6O)CC[C@]5(C)C4CC[C@]3(C)[C@H]1[C@@H]2C (stereo partly specified) the Potency was “inactive”.
In the case of O=c1cc(N2CCN(c3cccc(C(F)(F)F)c3)CC2)[nH]c(=O)n1C1CCCCC1, the Potency is reported as “inactive”.

Test system: not listed separately
Test: Primary qHTS for small molecule stabilizers of the endoplasmic reticulum resident proteome: Secreted ER Calcium Modulated Protein (SERCaMP) assay (AID 1508630)
Conditions: SH-SY5Y GLuc-SERCaMP (Gaussia luciferase released on ER calcium loss) secretion, thapsigargin, luminescence; series mostly up to 38.4 µM
How it was run: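 The SH-SY5Y reporter protocol was run at 3 concentrations up to 38.3 uM (primary) or 11 concentrations (follow-up): 16 h compound, 100 nM thapsigargin for 4 h, then extracellular luciferase luminescence.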
For COc1ccc2[nH]c(=O)c3c(c2c1)OC(C)(C)C=C3, the outcome was “inactive”.
In the case of CCc1ccccc1OC[C@@H](O)CN[C@H]1CCCc2ccccc21, the outcome is reported as “inactive”.
For COc1cc(C[C@H]2C(=O)OC[C@@H]2Cc2ccc(OC)c(OC)c2)ccc1O, the outcome was “inactive”.
For O=S(=O)(c1ccccc1)N(CC(F)(F)F)c1ccc(C(O)(C(F)(F)F)C(F)(F)F)cc1, the outcome was “inactive”.

Molecular target: Cytochrome P450 2D6 (Homo sapiens) (UniProt P10635)
Sequence (P10635 whole entry, looked up): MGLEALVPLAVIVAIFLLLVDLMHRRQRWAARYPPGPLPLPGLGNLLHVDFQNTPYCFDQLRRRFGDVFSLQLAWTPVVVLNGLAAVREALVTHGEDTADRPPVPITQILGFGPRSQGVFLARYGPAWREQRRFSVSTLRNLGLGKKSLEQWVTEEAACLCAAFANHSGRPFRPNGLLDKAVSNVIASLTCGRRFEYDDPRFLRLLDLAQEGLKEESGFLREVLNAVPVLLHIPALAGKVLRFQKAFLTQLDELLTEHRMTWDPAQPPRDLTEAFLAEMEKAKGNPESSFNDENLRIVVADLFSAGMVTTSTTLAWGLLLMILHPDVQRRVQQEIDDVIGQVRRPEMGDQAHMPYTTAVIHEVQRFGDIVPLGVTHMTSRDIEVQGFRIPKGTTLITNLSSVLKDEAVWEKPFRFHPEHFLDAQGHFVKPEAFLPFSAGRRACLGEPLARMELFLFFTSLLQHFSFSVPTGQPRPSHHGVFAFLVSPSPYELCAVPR
Test: Cytochrome P450 family 2 subfamily D member 6 (CYP2D6) small molecule antagonists: luciferase biochemical (cell-free) qHTS assay (AID 1645840; active means well fitted curve in the direction sought with a large enough effect in the repeat runs; an effect the other way counts as inactive or inconclusive; further: nearly all actives have a fitted effect of over 55% in size; further: potency means the concentration at half of the fitted maximal effect)
Conditions: P450-Glo CYP2D6 enzyme, luciferin luminescence, 1 h; series mostly up to 57.4 µM
How it was run: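 P450-Glo CYP2D6 system: proluciferin substrate converted by enzyme to luciferin, read by luminescence proportional to activity. Enzyme-substrate mix with compound 10 min at room temperature, then NADPH regeneration 1 h before detection reagent.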
For COc1ccc(-c2ccc3c(N4CCOCC4C)nc(N4CCOCC4C)nc3n2)cc1CO (stereo unspecified), the Potency was “inactive”.
For CCN1CCN(Cc2ccc(NC(=O)c3ccc(C)c(Oc4ccnc5[nH]ccc45)c3)cc2C(F)(F)F)CC1, the Potency was 10.7 µM (active).
In the case of CCc1ccccc1OC[C@@H](O)CN[C@H]1CCCc2ccccc21, the Potency is reported as 0.477 µM (active).
In the case of O=C(CCl)Nc1cccc(NC2=NS(=O)(=O)c3ccccc32)c1, the Potency is reported as “inactive”.
